p97 ATPase inh: inhibitors of human p97 ATPase, primary screen, biochemical. recombinant p97 ATPase, Kinase-Glo ATP luminescence, 3 h. inhibition, % at 8 µM. hit rate 0.42% among 220,000; in the data active means inhibition above about 15%;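 further: 0% = DMSO vehicle and 100% = wells lacking enzyme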
Target sequence (P55072 whole entry, looked up): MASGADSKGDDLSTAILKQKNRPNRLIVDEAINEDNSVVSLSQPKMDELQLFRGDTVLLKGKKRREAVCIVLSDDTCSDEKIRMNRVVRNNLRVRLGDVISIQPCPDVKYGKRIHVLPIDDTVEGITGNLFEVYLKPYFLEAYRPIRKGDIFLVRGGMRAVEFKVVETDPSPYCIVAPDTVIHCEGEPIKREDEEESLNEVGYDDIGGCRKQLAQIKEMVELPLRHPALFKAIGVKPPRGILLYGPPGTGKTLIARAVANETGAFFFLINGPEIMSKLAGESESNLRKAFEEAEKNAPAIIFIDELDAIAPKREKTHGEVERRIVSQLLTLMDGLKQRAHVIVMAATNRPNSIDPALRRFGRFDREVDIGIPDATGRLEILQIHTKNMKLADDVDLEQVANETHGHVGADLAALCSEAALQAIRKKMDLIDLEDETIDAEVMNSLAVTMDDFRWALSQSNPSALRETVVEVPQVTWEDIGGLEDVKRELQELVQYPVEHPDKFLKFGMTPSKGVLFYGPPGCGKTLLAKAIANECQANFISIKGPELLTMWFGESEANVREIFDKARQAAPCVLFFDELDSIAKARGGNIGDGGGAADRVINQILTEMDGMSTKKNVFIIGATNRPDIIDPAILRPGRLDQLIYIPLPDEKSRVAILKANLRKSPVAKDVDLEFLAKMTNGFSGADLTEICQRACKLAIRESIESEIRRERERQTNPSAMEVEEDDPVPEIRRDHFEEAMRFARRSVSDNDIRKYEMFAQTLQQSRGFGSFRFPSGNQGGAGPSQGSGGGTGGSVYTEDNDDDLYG
Lmaj promast: Leishmania major promastigote growth inhibition, primary screen; inhibition, % at 10 µM; Leishmania major promastigotes, resazurin fluorescence viability; hit rate 9% among 200,000; in the data active means inhibition above about 50%;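 further: promastigotes grown with compound for 44 hours at 28 °C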
HCT116 bCat-KO: primary screen for growth suppressors in beta-catenin knockout HCT116 cells (colon tumor, human). hit rate 1.5% among 140,000. HCT116 beta-catenin knockout viability, CellTiter-Glo, 60 h; active compounds read low. viability, % at 10 µM;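 active means viability at or under a set limit, the compound median less 4 SD, cut at about 6% in these data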;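 further: 0% = Hyamine 1622 control at 20 µM and 100% = untreated cell control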
HCT116 PTEN-null: growth suppression of PTEN-null HCT116, primary screen, cell-based, CellTiter-Glo | hit rate 1.2% among 140,000 | AID 827, 2007 | viability, % at 10 µM | HCT116 PTEN-null viability, 60 h; active compounds read low;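 active means viability at or below a set limit, 4 SD under the median of all tested compounds, cut at about 3.7% in these data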;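 further: PTEN knockout HCT116 line with beta catenin targeted HCT116 as companion control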
ROMK primary: ROMK potassium channel modulators, primary screen, cell-based, thallium flux, MLSMR library; Tet-inducible ROMK, thallium flux fluorescence; actives lie on both sides; AID 1918, 2009; ATP-sensitive inward rectifier potassium channel 1 (Homo sapiens), P48048; hit rate 2% among 130,000; B-score at 10 µM;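 active means signal ratio slope over the read window, or its plate-corrected B-score, at least 3 SD from the plate mean, either direction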;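 further: B-score of the F/F0 ratio slope over 7 to 12 s after thallium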
INS promoter inh: inhibitors of insulin promoter-driven GFP, primary screen, imaging, TRM-6 cells (human fetal islet line), eGFP reporter, cell count; AID 1273, 2008; reporter expression induced with tamoxifen; hit rate 0.9% among 130,000; inhibition, % at 2 µM;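 active means inhibition above the mean plus 3 SD, with well images judged a real hit on visual review, cut at about 60% in these data, passing the limit was not always enough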
* = called active by the depositor; nt = no result given. Most compounds without a hit are left out; they make up all but 10% or so of the library.

SMILES	p97 ATPase inh	Lmaj promast	HCT116 bCat-KO	HCT116 PTEN-null	ROMK primary	INS promoter inh
O=C(O)c1cc([N+](=O)[O-])c(NCCC2=CCCCC2)c([N+](=O)[O-])c1	-6.7	-8.3	nt	nt	0.324	50.0
CC(=O)Nc1ccc(NC(=O)Cc2sc(-c3cccnc3)nc2-c2ccc(C)cc2)cc1	14.8*	-4.2	nt	nt	0.783	-35.0
NNC(=O)/C(=C\c1ccc(Br)cc1)NC(=O)c1cccs1	3.0	-1.9	nt	nt	-0.174	nt
Cc1ccc(NC(=O)c2ccc(NCCN)c([N+](=O)[O-])c2)cc1	-0.3	88.6*	84.5	81.2	-0.595	-12.9
Nc1cc(=O)[nH]c(=S)n1-c1cccc(C(F)(F)F)c1	6.2	0.2	97.5	92.3	0.0057	60.0*
Cc1ccc(S(=O)(=O)N2CCCCC2)cc1NC(=O)Nc1ccc(Cl)cc1Cl	1.7	36.3	nt	nt	-0.414	38.9
Cn1nnnc1SCC(=O)Nc1ccc(Oc2ccccc2)cc1	-1.3	92.7*	88.3	94.9	nt	40.0
COc1ccc(NC(=O)CCSCCc2ccccn2)cc1OC	1.4	0.8	nt	nt	0.0723	22.2
CCn1c(C)nc2cc(C(=O)N3N=C(CCOC)CC3(O)C(F)(F)F)ccc21 (stereo unspecified)	-4.0	nt	nt	nt	nt	nt
CCc1ccc(-c2cc(C(=O)N3N=C(C(F)F)CC3(O)C(F)F)c3ccccc3n2)cc1 (stereo unspecified)	4.2	71.2*	7.1	3.5*	nt	6.7
CC1CCN(C(=O)C2CCN(C(=O)c3cc4sccc4n3Cc3ccc(F)cc3)CC2)CC1	-5.5	67.0*	47.8	42.2	-2.9	nt
Cc1cc(=O)[nH]c(SCc2cccc(Br)c2)n1	0.5	-9.6	90.4	93.3	-0.394	62.5
COC(=O)c1cc2nc(-c3ccccc3)cc(C)n2n1	0.5	-2.6	97.1	99.5	-0.76	-50.0
O=C(NCc1ccccc1)c1cncc(Br)c1	0.8	-5.8	104.1	109.1	-0.132	-30.8
CS(=O)(=O)NCCSc1cc(C(F)(F)F)nc2ccccc12	2.1	nt	nt	nt	0.281	nt
CSc1nc(N)nc(SCC(=O)Nc2ccc(Cl)cc2)c1C#N	4.9	99.6*	89.2	76.9	nt	0.0
CC1=CC(=C(C#N)c2nc3ccccc3s2)C=C(C)N1c1ccc(F)cc1	1.4	33.6	82.5	78.5	nt	nt
CC(NC(=O)COC(=O)[C@@H]1CCCN1S(=O)(=O)c1ccccc1F)C12CC3CC(CC(C3)C1)C2 (stereo partly specified)	0.9	95.6*	86.4	95.9	nt	-3.7
Cc1ccccc1CN(c1ccc(C(=O)N2CCc3ccccc3C2)cc1)S(C)(=O)=O	-4.0	70.0*	74.0	67.4	nt	-10.5
Nc1nc(N2CCN(c3cccc(Cl)c3)CC2)n[nH]1	1.9	-0.3	nt	nt	0.645	nt
Oc1ccccc1/C=N/Nc1nccnc1Cl	-13.2	98.0*	9.1	6.5	-0.911	0.0
O=C(C1CCN(S(=O)(=O)c2cccc3cccnc23)CC1)N1CCN(c2ccc(Cl)cc2)CC1	6.7	51.9*	11.7	15.9	nt	nt
CC(Nc1ccc(Br)cn1)c1cc(Cl)ccc1O (stereo unspecified)	-6.9	92.1*	93.8	92.1	-0.252	28.6
CC(C)NC(=O)C1CCN(C(=O)c2cc3sccc3n2Cc2ccc(F)cc2)CC1	2.9	13.3	77.1	78.8	-0.735	nt
Brc1csc(/C=N/Nc2nc3ccccc3s2)c1	-6.3	-0.5	70.5	58.5	nt	41.9
SMILES	p97 ATPase inh	Lmaj promast	HCT116 bCat-KO	HCT116 PTEN-null	ROMK primary	INS promoter inh
COc1ccc(CNC(=O)Cn2cncn2)cc1OC	0.8	-7.5	nt	nt	0.892	88.9*
COC(=O)c1c(C)[nH]c(C)c1-c1ccc(C)cc1	-0.3	93.6*	98.0	93.7	0.00983	43.8
O=C(/C=C/c1ccc(Cl)cc1)NCc1cccs1	-1.9	53.2*	100.9	97.3	0.00173	2.6
C/C(=N/NC(=O)c1cc(-c2cccc([N+](=O)[O-])c2)n[nH]1)c1cccc(O)c1	9.8	nt	nt	nt	nt	nt
CC(O)CNCCOc1ccccc1-c1ccccc1 (stereo unspecified)	3.9	-1.8	nt	nt	-1.18	nt
Cc1[nH]c2ccccc2c1CCN(Cc1cccs1)C(=S)Nc1ccccc1	1.3	35.9	nt	nt	0.756	24.3
O=C1OC(Oc2ccccc2)(c2ccccc2)c2ccccc21 (stereo unspecified)	2.2	98.5*	77.5	63.6	nt	nt
Cc1ccc(C2(c3noc(CN4CCC(c5ccncc5)CC4)n3)CCCC2)cc1	-14.5	50.9*	nt	nt	-2.15	0.0
Cc1[nH]c2ccccc2c1CCN(Cc1cccnc1)C(=S)Nc1ccc(F)cc1	2.0	100.3*	nt	nt	-0.447	0.0
COc1ccccc1C(=O)N1CCC(N2CCN(c3ccccc3)CC2)CC1	0.2	nt	nt	nt	nt	nt
Oc1ccc2ccccc2c1CN1CCCC1	-6.0	0.6	nt	nt	1.35	nt
C=CCOc1ccccc1/C=N/NC(=O)c1ccc(Cl)cc1Cl	2.6	-5.2	84.5	91.9	nt	6.1
COC(=O)C1=C(O)C(C(=O)OC)C(c2ccc(C)cc2)C(C#N)(C#N)C1c1ccc(C)cc1 (stereo unspecified)	3.6	61.2*	21.3	18.0	nt	59.1
Cc1cc(C2=NNC(=NC3CC3)SC2)c(C)n1-c1ccccc1F	6.7	76.7*	42.0	20.4	-0.1	18.9
CS(=O)(=O)N(CC(=O)N1CCCCC1)c1cccc(F)c1	1.6	-5.2	nt	nt	-0.314	-13.3
CN(C)/N=C/C=C1\CC/C(=C\c2ccc(Br)cc2)C1=O	-3.0	76.6*	84.7	86.7	-0.264	4.1
C/C(=N\Nc1nc(N2CCCCCC2)nc(N2CCCCCC2)n1)c1ccccc1	2.9	51.0*	nt	nt	nt	50.0
COCC(=O)N1CCCC(C(=O)c2ccc(-c3ccccc3)c(F)c2)C1 (stereo unspecified)	-2.4	0.0	nt	nt	0.846	nt
COc1ccc(/C=N/NC(=O)c2cccnc2)c(C(=O)O)c1OC	4.6	nt	nt	nt	nt	nt
CC(C)CC(NC(=O)c1ccc(Cl)cc1)C(=O)OCC(=O)c1ccc2c(c1)NC(=O)CO2 (stereo unspecified)	1.8	63.7*	68.6	65.0	0.437	-16.4
Cc1cc(C(=O)CSc2n[nH]c(N)n2)c(C)n1-c1ccc2c(c1)OCO2	6.1	59.9*	61.0	63.2	-0.58	-24.1
CC1(C)CC1C(=O)Nc1ccc([N+](=O)[O-])cc1Br (stereo unspecified)	0.4	-3.9	91.3	81.2	-0.502	35.3
COc1ccc2cc(CN(CC3CCCO3)S(=O)(=O)c3ccccc3Cl)c(=O)[nH]c2c1 (stereo unspecified)	0.1	6.9	79.6	69.1	-1.03	20.0
Cc1ccc(CNC(=O)Cc2noc3ccccc23)cc1	1.8	-3.4	nt	nt	-0.0201	nt
Cc1ccc(-n2c(N)c(C(=O)Nc3c(C)n(C)n(-c4ccccc4)c3=O)c3nc4ccccc4nc32)cc1	2.8	59.8*	6.6	5.1	nt	33.3
SMILES	p97 ATPase inh	Lmaj promast	HCT116 bCat-KO	HCT116 PTEN-null	ROMK primary	INS promoter inh
CC(C)CCNC(=O)C(c1ccco1)N(C(=O)Cn1nnc2ccccc21)c1ccc2c(c1)OCO2 (stereo unspecified)	-6.8	13.1	3.1*	3.3*	nt	-116.7
CCSc1ccccc1C(=O)NCCc1ccccc1	2.2	2.6	nt	nt	nt	nt
Cc1cccc(N2CCN(C(=O)c3ccc4ncsc4c3)CC2)c1C	-7.3	60.6*	22.9	27.1	3.27*	5.5
CCCC(C(=O)NC1CCCCC1)N(Cc1ccco1)C(=O)CNS(=O)(=O)c1ccccc1 (stereo unspecified)	-5.4	62.6*	92.6	89.2	-1.28	-77.4
O=[N+]([O-])c1ccccc1CNC1CCCCCC1	3.0	83.2*	nt	nt	-1.04	nt
COc1ccc(C(=O)NCS(=O)(=O)c2ccc(C)cc2)cc1	2.5	-7.1	99.6	104.3	nt	40.0

Bioassay records as filed in PubChem.
